Laboratory results taken from PubChem BioAssay.
“And” between values parts separate entries of the source, which are not always exact repeats. Equal values may be shown once. Inconclusive results are not listed. The source made the active and inactive calls. Unless noted, the rule behind the calls is not given here.

What was measured:
[1] = system: Aerobactin synthetase IucA (Klebsiella pneumoniae); assay: IucA aerobactin synthetase inhibitors, biochemical, Tocris library, absorbance (AID 1345561); settings: purified IucA enzyme assay, absorbance (OD) read-out; stronger effect = lower value;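 tested at 8 µM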;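 note: 100% = enzyme without compound and 0% = no enzyme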
[2] = viability loss in pontine glioma line – cell-based, SU-DIPG-XXV, MIPE5.0, CellTiter-Glo, qHTS, dose response (AID 1347065; cut-off not given, nearly all actives have AC50 up to about 26 µM;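 note: cells exposed to compound for 48 hours before ATP readout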); settings: CellTiter-Glo ATP luminescence
[3] = JHH-DIPG-1 glioma cell viability, MIPE5.0 library, CellTiter-Glo luminescence, qHTS (AID 1347067; cut-off not given, nearly all actives have AC50 up to about 26 µM;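 note: cells exposed to compound for 48 hours before readout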); settings: JHH-DIPG-1 glioma viability, CellTiter-Glo ATP luminescence
[4] = SU-DIPG-XXV glioma cell viability, MIPE5.0 library, qHTS (AID 1347068; cut-off not given, nearly all actives have IC50 up to about 30 µM;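 for IC50: cells exposed to compound for 48 hours before viability readout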)
[5] = sensitizers of A549 cells to miR-34 induction, primary screen, imaging, A549 dox-inducible miR-34, nuclei and caspase counts (AID 1347080;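 active = compounds whose cell count with miR-34 switched on is under 0.7 times the count with it off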); settings: A549 miR-34 inducible, Hoechst nuclei count, 48 h
[6] = inhibitors of Cryptococcus chitosan production, flow cytometry, Cibacron Brilliant Red staining (AID 1347148); settings: Cryptococcus neoformans chitosan, stronger effect = lower value; at 10 µM unless noted;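 note: compound exposure lasted three days at 37 degrees C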
[7] = viability rescue of complex I mutant cybrids, primary screen, cell-based, galactose medium, ATP luminescence (AID 1645843;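 active = z-score of at least 1.8 in each of two replicates, scored against plate mean and spread of sample wells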;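 note: positive z means more ATP and so rescue of galactose-driven cybrid death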); settings: complex I mutant cybrid cells, 72 h, stronger effect = higher value
[8] = growth inhibition of DIPG glioma cells, dose response, cell-based, SU-DIPG-IV, MIPE4.0, CellTiter-Glo, qHTS (AID 1347063; cut-off not given, nearly all actives have AC50 up to about 30 µM;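 note: compound exposure lasted 48 hours before the viability readout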); settings: SU-DIPG-IV viability, CellTiter-Glo ATP luminescence
[9] = circadian clock period modulators, cell-based, LOPAC library, luminescence reporter (AID 2774); settings: circadian reporter cells, at 7 µM, actives lie on both sides;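 note: values are relative to mean of DMSO wells on each plate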
[10] = hESC survival regulators, cell-based (AID 493140); settings: human embryonic stem cell survival screen; stronger effect = higher value;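 note: cells exposed to compounds for four days before counting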
[11] = liver-stage malaria parasite growth inhibition, primary screen, cell-based, HepG2, luciferase luminescence, HepG2 viability (AID 624349; in the data active = parasite load remaining mostly below about 12%, no sharp cut-off; inactive = mostly above about 10%;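 note: 100% = mean of DMSO negative control wells on the same plate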); settings: P. berghei liver stage in HepG2, luciferase luminescence, concentration not given here; parasite load remaining: stronger effect = lower value; viability: measured here: HepG2 viability without parasites
[12] = system: Hepatitis C virus NS3 helicase; assay: HCV NS3 helicase inhibitors, primary screen, biochemical, fluorescence polarization, LOPAC1280 library (AID 687035; in the data active = inhibition above about 37%); settings: Purified HCV NS3 helicase, Cy5-dT15 ssDNA binding fluorescence polarization; stronger effect = higher value; concentration not given here
[13] = Cy5 fluorescence quenching or enhancement artefacts, artefact control for HCV NS3 helicase inhibitor project, biochemical, LOPAC1280 (AID 687037); settings: Cy5-DNA-NS3h complex fluorescence interference counterscreen
[14] = phospholipid biosynthesis inhibitors in animal cells, primary screen, cell-based, LOPAC library, screen 4 (AID 1347384); settings: phospholipid biosynthesis inhibition screen, at 10 µM
[15] = growth inhibition of DIPG glioma cells, dose response, cell-based, JHH-DIPG-1, MIPE4.0, CellTiter-Glo, qHTS (AID 1347062; cut-off not given, nearly all actives have AC50 up to about 27 µM); settings: JHH-DIPG-1 viability, CellTiter-Glo ATP luminescence
[16] = SU-DIPG-VI glioma cell viability, MIPE4.0 library, CellTiter-Glo luminescence, qHTS (AID 1347066; cut-off not given, nearly all actives have AC50 up to about 30 µM;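 note: cells exposed to compound for 48 hours before readout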); settings: CellTiter-Glo ATP luminescence
[17] = growth inhibition of DIPG glioma cells, dose response, cell-based, SU-DIPG-XIII, MIPE4.0, CellTiter-Glo, qHTS (AID 1347061; cut-off not given, nearly all actives have AC50 up to about 37 µM;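 note: cells exposed to compound for 48 hours before readout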); settings: SU-DIPG-XIII viability, CellTiter-Glo ATP luminescence
[18] = modifiers of HSF1 nuclear foci, imaging, Selleck Cancer Library (AID 1347162; in the data active = plate-normalised HSF1 focus index below about 0.46); settings: human cells, at 10 µM; SSMD: measured here: HSF1 foci SSMD mean; cell count: measured here: cell number; plate-normalised HSF1 focus index: stronger effect = lower value
[19] = stronger effect = lower value, cell number ratio, induced over uninduced
[20] = measured here: relative caspase fold change +Dox/-Dox
[21] = measured here: total cells with miR-34 induction, stronger effect = lower value
[22] = measured here: total cells without miR-34 induction

Question: For `CCCC[C@@H](C=O)NC(=O)[C@H](CC(C)C)NC(=O)OCc1ccccc1`, which remaining activity [1] is on record?
Answer: The remaining activity was 86.3% (inactive).

Question: What about the outcome [2] of the same molecule?
Answer: Its outcome is “inactive”.

Question: And the outcome [3]?
Answer: The outcome was “inactive”.

Question: What about the IC50 [4] of the same molecule?
Answer: Its IC50 is 16.6 µM (active).

Question: And the fold change [5, 19]?
Answer: Its fold change is 0.927 (inactive) and 0.862 (inactive).

Question: What about the fold change [5, 20] of the same molecule?
Answer: Its fold change is 1.01 and 0.983.

Question: And the cell count [5, 21]?
Answer: Its cell count is 6040 and 7590.

Question: What about the cell count [5, 22] of the same molecule?
Answer: Its cell count is 6520 and 8800.

Question: What about the fold fluorescence [6] of the same molecule?
Answer: Its fold fluorescence is 5.15 [at 137.9 µM] (inactive).

Question: What about the z-score [7] of the same molecule?
Answer: The z-score was 2.31 (inactive).

Question: Which remaining activity [1] does the source give for `C[C@H](NC(=O)c1sccc1OCc1ccc(Cl)cc1)c1ccccc1` here?
Answer: The remaining activity was 124% (inactive).

Question: What about the AC50 [8] of the same molecule?
Answer: Its AC50 is 18.7 µM (active).

Question: And the AC50 [2]?
Answer: The AC50 was 16.6 µM (active).

Question: And the AC50 [3]?
Answer: Its AC50 is 18.6 µM (active).

Question: What about the outcome [4] of the same molecule?
Answer: Its outcome is “inactive”.

Question: What about the fold change [5, 19] of the same molecule?
Answer: The fold change was 1.09 (inactive).

Question: What about the fold change [5, 20] of the same molecule?
Answer: Its fold change is 1.01.

Question: What about the cell count [5, 21] of the same molecule?
Answer: The cell count was 4320.

Question: And the cell count [5, 22]?
Answer: Its cell count is 3970.

Question: What about the z-score [7] of the same molecule?
Answer: Its z-score is -1.04 (inactive).

Question: For `O=Nc1c(-c2c(O)[nH]c3ccccc23)[nH]c2ccccc12`, which period change [9] is on record?
Answer: Its period change is -0.845 h (active).

Question: What about the survival [10] of the same molecule?
Answer: The survival was 71.6 (inactive).

Question: What about the parasite load remaining [11] of the same molecule?
Answer: Its parasite load remaining is 33.5% (inactive).

Question: What about the viability [11] of the same molecule?
Answer: The viability was 168%.

Question: And the inhibition [12]?
Answer: Its inhibition is 0% (inactive).

Question: What about the fluorescence ratio (interference) [13] of the same molecule?
Answer: Its fluorescence ratio (interference) is 1 (inactive).

Question: And the remaining activity [1]?
Answer: The remaining activity was 116% (inactive).

Question: And the fold change [5, 19]?
Answer: The fold change was 1.02 (inactive) and 0.941 (inactive) and 1.27 (inactive).

Question: What about the fold change [5, 20] of the same molecule?
Answer: Its fold change is 0.96 and 0.857 and 0.731.

Question: And the cell count [5, 21]?
Answer: Its cell count is 1220 and 814 and 1460.

Question: And the cell count [5, 22]?
Answer: Its cell count is 1200 and 866 and 1140.

Question: And the fold fluorescence [6]?
Answer: Its fold fluorescence is 9.39 [at 180.3 µM] (inactive).

Question: And the outcome [14]?
Answer: Its outcome is “active”.

Question: And the z-score [7]?
Answer: The z-score was -1.48 (inactive) and -0.805 (inactive).

Question: With `CC(C)(Sc1ccc(CCN(CCCCC2CCCCC2)C(=O)NC2CCCCC2)cc1)C(=O)O` as the molecule, how does the period change [9] read?
Answer: The period change was -0.015 h (inactive).

Question: What about the inhibition [12] of the same molecule?
Answer: Its inhibition is 3% (inactive).

Question: What about the fluorescence ratio (interference) [13] of the same molecule?
Answer: Its fluorescence ratio (interference) is 1 (inactive).

Question: And the remaining activity [1]?
Answer: The remaining activity was 122% (inactive).

Question: What about the outcome [15] of the same molecule?
Answer: Its outcome is “inactive”.

Question: And the outcome [16]?
Answer: The outcome was “inactive”.

Question: And the outcome [4]?
Answer: Its outcome is “inactive”.

Question: What about the fold change [5, 19] of the same molecule?
Answer: Its fold change is 0.945 (inactive) and 0.954 (inactive) and 0.926 (inactive).

Question: What about the fold change [5, 20] of the same molecule?
Answer: Its fold change is 1.38 and 0.651 and 0.687.

Question: And the cell count [5, 21]?
Answer: Its cell count is 8520 and 5920 and 7310.

Question: And the cell count [5, 22]?
Answer: The cell count was 9020 and 6210 and 7900.

Question: And the outcome [14]?
Answer: The outcome was “inactive”.

Question: What about the z-score [7] of the same molecule?
Answer: The z-score was 0.62 (inactive) and 1.14 (inactive).

Question: For `CC(C)(C)/[N+]([O-])=C/c1ccc(S(=O)(=O)O)cc1S(=O)(=O)O`, which remaining activity [1] is on record?
Answer: The remaining activity was 104% (inactive).

Question: What about the outcome [17] of the same molecule?
Answer: Its outcome is “inactive”.

Question: What about the outcome [15] of the same molecule?
Answer: Its outcome is “inactive”.

Question: What about the outcome [8] of the same molecule?
Answer: Its outcome is “inactive”.

Question: What about the outcome [16] of the same molecule?
Answer: Its outcome is “inactive”.

Question: And the fold change [5, 19]?
Answer: Its fold change is 1.35 (inactive).

Question: What about the fold change [5, 20] of the same molecule?
Answer: Its fold change is 1.12.

Question: And the cell count [5, 21]?
Answer: The cell count was 7460.

Question: What about the cell count [5, 22] of the same molecule?
Answer: The cell count was 5520.

Question: What about the z-score [7] of the same molecule?
Answer: The z-score was 2.67 (inactive).

Question: With `C=CCc1cccc(/C=N/NC(=O)CN2CCN(Cc3ccccc3)CC2)c1O` as the molecule, how does the remaining activity [1] read?
Answer: Its remaining activity is 83.1% (inactive).

Question: And the AC50 [16]?
Answer: The AC50 was 16.6 µM (active).

Question: And the fold change [5, 19]?
Answer: Its fold change is 1.09 (inactive) and 0.918 (inactive) and 0.982 (inactive).

Question: What about the fold change [5, 20] of the same molecule?
Answer: The fold change was 0.357 and 1.59 and 1.69.

Question: What about the cell count [5, 21] of the same molecule?
Answer: The cell count was 2970 and 4320 and 3830.

Question: And the cell count [5, 22]?
Answer: Its cell count is 2740 and 4710 and 3900.

Question: What about the SSMD [18] of the same molecule?
Answer: The SSMD was 3.11.

Question: What about the cell count [18] of the same molecule?
Answer: Its cell count is 7490.

Question: And the plate-normalised HSF1 focus index [18]?
Answer: Its plate-normalised HSF1 focus index is 1.19 (inactive).

Question: And the outcome [14]?
Answer: The outcome was “inactive”.

Question: What about the z-score [7] of the same molecule?
Answer: The z-score was -1.15 (inactive) and -0.59 (inactive).

Question: Which period change [9] does the source give for `Oc1cc(O)cc(/C=C/c2ccc(O)c(O)c2)c1` here?
Answer: Its period change is -0.07 h (inactive).

Question: What about the survival [10] of the same molecule?
Answer: The survival was 27.6 (inactive).

Question: What about the inhibition [12] of the same molecule?
Answer: Its inhibition is -6% (inactive).

Question: And the fluorescence ratio (interference) [13]?
Answer: Its fluorescence ratio (interference) is 0.9 (inactive).

Question: What about the remaining activity [1] of the same molecule?
Answer: Its remaining activity is 112% (inactive).

Question: What about the outcome [17] of the same molecule?
Answer: The outcome was “inactive”.

Question: And the AC50 [3]?
Answer: Its AC50 is 16.6 µM (active).

Question: What about the outcome [4] of the same molecule?
Answer: Its outcome is “inactive”.

Question: And the fold change [5, 19]?
Answer: Its fold change is 1.12 (inactive) and 0.813 (inactive) and 0.863 (inactive).

Question: What about the fold change [5, 20] of the same molecule?
Answer: Its fold change is 0.772 and 1.12 and 0.797.

Question: What about the cell count [5, 21] of the same molecule?
Answer: The cell count was 9320 and 2290 and 7210.

Question: And the cell count [5, 22]?
Answer: The cell count was 8350 and 2810.

Question: What about the fold fluorescence [6] of the same molecule?
Answer: The fold fluorescence was 4.54 [at 204.7 µM] (inactive).

Question: And the outcome [14]?
Answer: Its outcome is “inactive”.

Question: What about the z-score [7] of the same molecule?
Answer: The z-score was -1.24 (inactive) and -0.7 (inactive).
